Results as given in the supplement of paper PMC12636033.
± gives the standard deviation of the averaged measurements. Over roughly 33,000 sequences, “E-score (rank enrichment, -0.5 to 0.5)” has its median near -0.0028; the highest 2% begin near 0.23. The sample as a whole holds a higher share of the highest values than the screen did.

Test system: 2Sb-muMax20 (muMax20 with two 1,3-bis(methyl)benzene Cys staples, A13C/A17C and Q88C/A92C, C-terminal Lys)
Test: PBM 8-mer E-score (E-score (rank enrichment, -0.5 to 0.5)); higher = stronger preferential binding
Experimental: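 Protein binding microarray (universal PBM chip covering all 10-mers in fixed probe flanks) with chemically synthesized human Max(13-93) bHLH-LZ analogs (not full-length Max) bearing noncanonical residues (hArg, Tha, Aib, Nle at 65) and aromatic Cys staples. Read-out per 8-mer (and its reverse complement): E-score (rank-based enrichment, -0.5 to 0.5) and Z-score of median probe intensity.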

| Sequence | PBM 8-mer E-score |
| --- | --- |
| ACTCCCAA | 0.141 ± 0.025 |
| CACGCGGG | 0.115 ± 0.007 |
| GCATGCGA | 0.266 ± 0.042 |
| AGCGATCA | -0.298 ± 0.021 |
| CCGATAGG | -0.0782 ± 0.013 |
| AGCTCAAG | -0.0222 ± 0.065 |
| AGCGCCTG | -0.212 ± 0.01 |
| CTGTAGAA | 0.0722 ± 0.0078 |
| GCAGGTGA | -0.000525 ± 0.049 |
| GGCCCCAC | 0.103 ± 0.019 |
| ACATTCCA | -0.0113 ± 0.025 |
| CTACCCAA | 0.085 ± 0.019 |
| ATAATAGA | 0.087 ± 0.027 |
| AGCGCTCG | -0.0768 ± 0.062 |
| ACACTACG | 0.0974 ± 0.045 |
| AGCCTAGA | -0.0899 ± 0.028 |
| TCCGGGAA | -0.184 ± 0.07 |
| TAGTTGAA | 0.23 ± 0.012 |
| ATATAGCC | 0.234 ± 0.01 |
| CTTCAGAC | -0.147 ± 0.0041 |
| ACCTATAA | 0.00571 ± 0.046 |
| CATCATGA | 0.0474 ± 0.048 |
| ACATAATC | 0.142 ± 0.023 |
| GGTGGGAA | 0.0964 ± 0.019 |
| AGTATTAG | 0.147 ± 0.0055 |

| Sequence | PBM 8-mer E-score |
| --- | --- |
| ACCAGGCC | -0.168 ± 0.022 |
| CAAGCGCA | 0.27 ± 0.03 |
| CAACCCCA | 0.294 ± 0.051 |
| GGCCACAA | -0.0539 ± 0.0061 |
| GCACGTCC | -0.139 ± 0.095 |
| AGAAGATG | -0.0449 ± 0.09 |
| CATTAGCC | -0.0287 ± 0.08 |
| GTGATTAA | 0.234 ± 0.019 |
| ACCCATAT | 0.252 ± 0.051 |
| GCCACCCA | -0.0786 ± 0.049 |
| AGGGGATA | 0.303 ± 0.046 |
| AGCGCAAC | -0.0193 ± 0.035 |
| AAAAGTAC | 0.239 ± 0.074 |
| TGCATGCA | 0.132 ± 0.01 |
| AACAATGC | 0.23 ± 0.044 |
| ATGCGTAG | 0.151 ± 0.017 |
| CCGATCGG | -0.289 ± 0.039 |
| TACATTAA | 0.25 ± 0.03 |
| CATTGCCA | -0.0459 ± 0.045 |
| TAATATAA | 0.152 ± 0.00074 |
| ATACAGTC | -0.00634 ± 0.095 |
| AAGAGGGC | 0.0019 ± 0.0019 |
| ATGCATCG | 0.0238 ± 0.0075 |
| ATATAATA | 0.274 ± 0.044 |
| CATCCTGG | -0.145 ± 0.035 |

| Sequence | PBM 8-mer E-score |
| --- | --- |
| AACCCGCC | 0.123 ± 0.0032 |
| ACGTACGT | 0.0796 ± 0.0024 |
| AAAGAATG | 0.0117 ± 0.014 |
| AACGTGCG | 0.152 ± 0.016 |
| AAACAAAA | 0.133 ± 0.04 |
| ACCCCAAT | 0.344 ± 0.025 |
| ATATAGCA | 0.175 ± 0.016 |
| ACTTGGGA | -0.129 ± 0.03 |
| CCGCCTCG | -0.04 ± 0.07 |
| GACCCCTC | 0.0964 ± 0.036 |
| AATGCATT | 0.282 ± 0.018 |
| GGTTTATA | 0.047 ± 0.079 |
| ACAGATTA | -0.0104 ± 0.027 |
| AGCGATCG | 0.235 ± 0.0084 |
| ACGTGGGG | 0.261 ± 0.045 |
| AACTATTA | 0.252 ± 0.069 |
| CCCACTTA | 0.2675 ± 0.00044 |
| ATGTATTA | 0.216 ± 0.018 |
| CATACAAG | 0.0617 ± 0.023 |
| AGGTGGAA | -0.00713 ± 0.04 |
| CAGAGCAG | -0.155 ± 0.026 |
| CCCGCCCA | 0.4 ± 0.012 |
| AGTGGGGA | 0.3126 ± 0.0004 |
| GTTGCTAA | 0.124 ± 0.023 |
| TAGGTATA | 0.138 ± 0.011 |

| Sequence | PBM 8-mer E-score |
| --- | --- |
| TAACATAA | 0.217 ± 0.058 |
| AACGTGAC | 0.128 ± 0.0036 |
| CATAAGTA | 0.163 ± 0.049 |
| CCCCGGCG | -0.233 ± 0.056 |
| CACACGTG | 0.338 ± 0.022 |
| AATATTAT | 0.259 ± 0.0099 |
| TCCTAAGA | -0.186 ± 0.031 |
| AGCGTCGG | -0.117 ± 0.08 |
| AAATACAA | 0.0975 ± 0.074 |
| CACCTATA | 0.232 ± 0.056 |
| CCCCTCCC | 0.297 ± 0.13 |
| ATGTCGCG | -0.163 ± 0.042 |
| GGCCGCAC | -0.0381 ± 0.06 |
| GTACGCAA | -0.0811 ± 0.049 |
| ATACTGCG | 0.0194 ± 0.043 |
| ACACGTAC | 0.0764 ± 0.051 |
| CAATTCCG | -0.0516 ± 0.045 |
| AATCCCGT | -0.000655 ± 0.018 |
| GGATTGTA | 0.156 ± 0.046 |
| ACGTGGGC | 0.169 ± 0.022 |
| AATACCCA | 0.272 ± 0.021 |
| GAAGCGAC | -0.0841 ± 0.007 |
| CGTATATA | 0.185 ± 0.0076 |
| ACTACACA | 0.266 ± 0.055 |
| GCAACACC | 0.0523 ± 0.023 |

| Sequence | PBM 8-mer E-score |
| --- | --- |
| ACCGCATA | 0.0507 ± 0.032 |
| CACATTAC | 0.235 ± 0.017 |
| CCTACGCG | 0.0631 ± 0.019 |
| CACTAATA | 0.113 ± 0.031 |
| TCCCAACA | 0.0292 ± 0.05 |
| AATCACAG | -0.0581 ± 0.1 |
| ATTAATGC | 0.147 ± 0.069 |
| CACACGTA | 0.127 ± 0.0021 |
| GCTAGAAC | -0.0972 ± 0.085 |
| TCCACAGA | -0.0264 ± 0.053 |
| ACGTGATG | 0.239 ± 0.0046 |
| AGCGAACC | -0.0262 ± 0.033 |
| GGACACGA | -0.122 ± 0.0082 |
| AACCCTCT | -0.0379 ± 0.0099 |
| AACGGTGG | -0.0485 ± 0.0095 |
| CCACCTTC | 0.0963 ± 0.024 |
| ACTTCTTA | 0.125 ± 0.057 |
| GCTGCAAA | -0.0134 ± 0.061 |
| CACACCTG | -0.176 ± 0.087 |
| CCGTTTAA | -0.0517 ± 0.035 |
| AGGGTGGC | 0.0374 ± 0.1 |
| ATTCAGAG | -0.21 ± 0.046 |
| CCCAGCGA | -0.132 ± 0.046 |
| AATATGGC | 0.221 ± 0.025 |
| AATATCCA | 0.0444 ± 0.082 |

| Sequence | PBM 8-mer E-score |
| --- | --- |
| CCCCACAA | 0.264 ± 0.0045 |
| GACGTGAA | -0.272 ± 0.011 |
| AAGCCGCC | -0.0339 ± 0.045 |
| CCCTCCGC | -0.0855 ± 0.048 |
| AAGTGCCC | 0.0017 ± 0.086 |
| GGATGGCC | -0.241 ± 0.023 |
| ACTTGTTA | 0.173 ± 0.0031 |
| CAGTTAAC | 0.0298 ± 0.036 |
| ACGTGTAG | -0.0126 ± 0.035 |
| GCACCAGA | -0.126 ± 0.045 |
| ACTAGTAG | 0.113 ± 0.013 |
| AATGTAAA | 0.211 ± 0.015 |
| GAGGGGCA | 0.0724 ± 0.043 |
| ATATCATG | 0.178 ± 0.016 |
| CCGACGGC | -0.2 ± 0.038 |
| AACAGAAA | 0.0674 ± 0.036 |
| GCCACTTA | -0.042 ± 0.068 |
| GCACGGTA | -0.226 ± 0.0061 |
| ACGCCCCA | 0.287 ± 0.062 |
| ATCTAGTA | -0.0228 ± 0.022 |
| AGCGTCAA | -0.0167 ± 0.026 |
| AAATATAC | 0.138 ± 0.019 |
| TCTTTCAA | 0.0646 ± 0.0097 |
| AGGCGAGG | 0.0445 ± 0.00056 |
| ATCAATCG | 0.16 ± 0.067 |

| Sequence | PBM 8-mer E-score |
| --- | --- |
| CACCTCAA | -0.0623 ± 0.06 |
| CGCATGCC | 0.141 ± 0.064 |
| GAAACATA | 0.268 ± 0.048 |
| CCCCTCCG | 0.00173 ± 0.08 |
| CCCATAAC | 0.128 ± 0.0013 |
| ATGGGGCC | -0.148 ± 0.097 |
| ACTAAGGC | 0.00844 ± 0.07 |
| ACCCATTA | 0.161 ± 0.015 |
| AATATTCT | 0.133 ± 0.011 |
| GATAGCCC | 0.0239 ± 0.026 |
| ACCGGGTA | -0.1338 ± 0.00064 |
| CTACTAAG | -0.0175 ± 0.014 |
| GGCCAAAC | -0.0918 ± 0.032 |
| CTACGTGA | 0.0198 ± 0.047 |
| ATATTTAC | 0.22 ± 0.028 |
| CAAGGGAA | -0.0769 ± 0.018 |
| ATCGTTGG | -0.105 ± 0.092 |
| AAGTGGGA | 0.281 ± 0.018 |
| CTCGTGCA | 0.0182 ± 0.011 |
| ATAGAAAC | 0.0134 ± 0.036 |
| ACAACCAT | 0.266 ± 0.01 |
| GGAATTAA | 0.166 ± 0.031 |
| ATATATAC | 0.289 ± 0.038 |
